Measurements taken from PubChem BioAssay (NCATS).
Records with an inconclusive call do not appear. Active and inactive are the calls of the source. Calls follow the shape of the full dose curve.

target: Peroxisome proliferator-activated receptor delta (Homo sapiens) (UniProt Q03181); assay: qHTS assay for small molecule agonists of peroxisome proliferator-activated receptor delta signaling (AID 588534); settings: HEK293T PPARdelta-UAS-bla, beta-lactamase ratio, 18 h; series mostly up to 76.7 µM
Text: NIH Chemical Genomics Center [NCGC] U.S. Environmental Protection Agency [EPA] National Institutes of Environmental Health Sciences [NIEHS] National Toxicology Program [NTP] NCGC Assay Overview The Peroxisome proliferator-activated receptors (PPARs) are lipid-activated transcription factors of the nuclear receptor superfamily with three distinct subtypes namely PPAR alpha, PPAR delta (also called PPAR beta) and PPAR gamma. All these subtypes heterodimerizes with Retinoid X receptor (RXR) and have different physiological functions. […] This role of PPAR delta implicates the potential use of its ligands in the treatment of metabolic disorders.
Compounds were screened in a titration series in 1536-well format. […] Concentration-response titration points for each compound were fitted to the Hill equation yielding concentrations of half-maximal stimulation (EC50) and maximal response (efficacy) values. qHTS protocol for PPAR-delta beta-lactamase assay in agonist mode [Step] [Parameter] [Value] [Description] 1. Reagent; 6 uL; 4000 cells/well 2. Incubation; 37 C for 5 hrs 3. Compounds; 23 nL; 0.59 nM to 92 uM 4. […] Incubation; 37 C for 18 hrs 6. Detection reagent; 1 uL of CCF4-dye 7. Incubation; RT for 2 hrs 8. Detection; Fluorescence; Envision plate reader

Sequence of Peroxisome proliferator-activated receptor delta (Homo sapiens) (Q03181 whole entry, looked up): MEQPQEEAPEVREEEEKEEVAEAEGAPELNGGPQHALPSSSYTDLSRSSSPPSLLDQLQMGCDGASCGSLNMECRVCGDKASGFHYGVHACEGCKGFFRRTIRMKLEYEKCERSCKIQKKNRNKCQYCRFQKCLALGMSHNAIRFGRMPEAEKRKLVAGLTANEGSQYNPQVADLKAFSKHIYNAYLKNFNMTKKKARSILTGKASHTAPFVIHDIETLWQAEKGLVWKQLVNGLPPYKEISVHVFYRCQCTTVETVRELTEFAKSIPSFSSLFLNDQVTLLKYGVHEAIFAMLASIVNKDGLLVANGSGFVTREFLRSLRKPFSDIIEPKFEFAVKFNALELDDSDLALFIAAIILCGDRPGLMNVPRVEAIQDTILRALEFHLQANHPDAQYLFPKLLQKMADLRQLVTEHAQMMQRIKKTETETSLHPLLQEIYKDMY

Row | Compound | outcome
1 | Clc1nc(Cl)nc(Cl)n1 | inactive
2 | c1ccc2ccccc2c1 | inactive
3 | Brc1ccccc1 | inactive
4 | CC1=CCC(C(C)(C)O)CC1 (stereo not given) | inactive
5 | CNC(=O)CSP(=S)(OC)OC | inactive
6 | CC(C)(C)OOC(C)(C)C | inactive
7 | Cc1cccc(O)c1 | inactive
8 | COc1nc(NC(C)C)nc(NC(C)C)n1 | inactive
9 | C[Si](C)(C)O[Si](C)(C)O[Si](C)(C)C | inactive
10 | C=CC(=O)OCC | inactive
11 | CC(COc1ccc(Oc2ccccc2)cc1)Oc1ccccn1 (stereo not given) | inactive
12 | C=CC(C)=O | inactive
13 | C=C(C)C#N | inactive
14 | CC(C)(C)OO | inactive
15 | CC(O)CCl (stereo not given) | inactive
16 | Cc1ccccc1N | inactive
17 | Cc1cccc(C#N)c1 | inactive
18 | CCOc1ccc2c(c1)C(C)=CC(C)(C)N2 | inactive
19 | CCCCCCCCCCCC(=O)O | inactive
20 | BrCCBr | inactive

Row | Compound | outcome
21 | C=CC(N)=O | inactive
22 | Clc1cc(Cl)c(-c2cc(Cl)c(Cl)cc2Cl)cc1Cl | inactive
23 | CC[C@H]1OC(=O)[C@H](C)[C@@H](O[C@H]2C[C@@](C)(OC)[C@@H](O)[C@H](C)O2)[C@H](C)[C@@H](O[C@@H]2O[C@H](C)C[C@H](N(C)C)[C@H]2O)[C@](C)(O)C[C@@H](C)CN(C)[C@H](C)[C@@H](O)[C@]1(C)O | inactive
24 | O=[N+]([O-])c1ccc(Cl)c(Cl)c1 | inactive
25 | CC(C)Nc1nc(Cl)nc(NC(C)C)n1 | inactive
26 | COc1ccc(/C=C/c2cc(OC)cc(=O)o2)cc1 | inactive
27 | Cc1cccc([N+](=O)[O-])c1 | inactive
28 | Nc1c(Cl)c(Cl)nc(C(=O)O)c1Cl | inactive
29 | CCCSC(=O)Cl | inactive
30 | CC(Cl)Cl | inactive
31 | C=CC1CC=CCC1 (stereo not given) | inactive
32 | C/C=C/C=C/C(=O)O | inactive
33 | CCCCSP(=O)(SCCCC)SCCCC | inactive
34 | COC(=O)c1ccccc1O | inactive
35 | C1CCC2CCCCC2C1 (stereo not given) | inactive
36 | Clc1nc(Cl)nc(Nc2ccccc2Cl)n1 | inactive
37 | C[C@]12CC[C@H]3[C@@H](CCC4=CC(=O)CC[C@@]43C)[C@@H]1CC[C@@H]2O | inactive
38 | CCS(=O)CCSP(=O)(OC)OC (stereo not given) | inactive
39 | ClC1=C(Cl)C2(Cl)C3C4C=CC(C4)C3C1(Cl)C2(Cl)Cl (stereo not given) | inactive
40 | O[C@@H]([C@H](O)[C@@H](O)CBr)[C@@H](O)CBr | inactive
